From PMC5540273 (PLoS ONE, 2017) come the findings set out here.

Each structure is given as a SMILES string.

Common to all, as to conditions: concentration: 1 μM, replicates: in singlicate; n = 1
Assay [1] deals with SGK2.
Assay [2] relates to SGK3.
In assay [3] the test system is SGK.
In assay [4] the test system is SIK2.
For assay [5], the system named is SIK.
Assay [6] concerns SLK.
The subject of assay [7] is T1, SNARK.
T1 construct: gene NUAK2

The test system of assay [8] is SNRK.
Assay [9] deals with SRC.
In assay [10] the test system is SRMS.
The subject of assay [11] is SRPK1.
For assay [12], the system named is SRPK2.
Assay [13] has as its system SRPK3.
Assay [14] deals with STK16.
Assay [15] has as its system STK33.
For assay [16], the system named is STK35.
For assay [17], the system named is STK36.
Assay [18] relates to STK39.
The subject of assay [19] is SYK.
Assay [20] relates to SgK110.
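Note: KINOMEscan kinase panel screen.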

Consider `CCC(=O)c1c(-c2ccccc2)c2cc(Cl)ccc2c(=O)n1Cc1ccc(C(=O)O)cc1`, for which the “%Inh” value in assay [1] worked out at 6%; in [2], 0%; in assay [3] it was 1%; in assay [4], 7%; in assay [5], 0%; in [6], 0%. For the same compound, the “%Inh” value was 0% in assay [7]; 0% in assay [8]; 0% in assay [9]; 0% in assay [10]; 0% in assay [11]; 10% in assay [12]. Also, the “%Inh” value worked out at 0% in assay [13]; 0% in assay [14]; 0% in [15]; 0% in [16]; 0% in [17]; 23% in [18]. Also, the “%Inh” value in assay [19] is given as 0%; in [20], 49%.
For `OCCCNc1nccc(-c2c(-c3cccc(C(F)(F)F)c3)nn3cc(C(F)(F)F)ccc23)n1` [GW630813], the “%Inh” value in assay [1] is recorded as 0%; in [2], 6%; in [3], 0%; in assay [4], 0%; in [5] it was 0%; in assay [6] it was 4%. In addition, the “%Inh” value worked out at 0% in [7]; 0% in assay [8]; 0% in assay [9]; 0% in [10]; 7% in assay [11]; 2% in [12]. In addition, the “%Inh” value amounted to 0% in assay [13]; 8% in assay [14]; 0% in assay [15]; 0% in [16]; 55% in assay [17]; 0% in assay [18]. The “%Inh” value in assay [19] and in assay [20] was 0% each time.
As to `C[C@@H]1CC[C@H](C(=O)NC2CCCCC2)CN1c1cc(-c2ccc3c(N)n[nH]c3c2)nc(N)n1` [GSK2291363], the “%Inh” value in [1] came out at 0%; in assay [2], 13%; in [3] it was 0%; in assay [4], 3%; in assay [5] it was 29%; in assay [6] it was 20%. For the same compound, the “%Inh” value in assay [7] came to 31%; in assay [8] it was 0%; in assay [9], 3%; in assay [10] it was 11%; in [11], 77%; in assay [12], 5%. Moreover, the “%Inh” value in [13] was 36%; in assay [14], 21%; in assay [15], 57%; in assay [16], 0%; in [17], 0%; in assay [18], 0%. The “%Inh” value is on record as 37% in [19] and 0% in [20].
Regarding `CCCC(=O)Nc1n[nH]c2ncc(-c3cccc4ccccc34)cc12` [SB-642057], the “%Inh” value in assay [1] is on record as 0%; in assay [2], 26%; in [3], 0%; in [4], 0%; in [5], 0%; in assay [6], 14%. The “%Inh” value in assay [7] came to 0%; in assay [8], 0%; in [9], 0%; in [10] it was 4%; in assay [11], 16%; in assay [12] it was 0%. Besides, the “%Inh” value in [13] was 0%; in assay [14], 24%; in [15], 0%; in assay [16], 4%; in [17], 0%; in assay [18] it was 6%. The “%Inh” value in assay [19] and in [20] was 0% in each case.
Turning to `Cl.c1ccc(Cn2cnc3cc(Nc4ncnc5ccccc45)ccc32)cc1` [GW272142], the “%Inh” value in [1] was found to be 0%; in [2], 0%; in assay [3] it was 0%; in assay [4], 0%; in [5], 0%; in assay [6], 20%. For the same compound, the “%Inh” value is 0% in [7]; 0% in assay [8]; 0% in assay [9]; 0% in assay [10]; 19% in assay [11]; 0% in assay [12]. For the same compound, the “%Inh” value in assay [13] was 0%; in assay [14], 28%; in assay [15], 0%; in assay [16], 0%; in assay [17], 0%; in assay [18] it was 7%. Also, the “%Inh” value is 11% in assay [19] and 0% in assay [20].
Take `COc1cc2ncn(-c3cc(OCc4ccncc4)c(C(N)=O)s3)c2cc1OC` [GSK336313]: the “%Inh” value in assay [1] amounted to 0%; in [2], 3%; in assay [3], 0%; in assay [4] it was 0%; in [5] it was 0%; in [6], 43%. The “%Inh” value in [7] came to 4%; in assay [8] it was 0%; in assay [9] it was 0%; in assay [10], 0%; in assay [11] it was 23%; in assay [12] it was 0%. Further, the “%Inh” value was determined as 0% in [13]; 25% in assay [14]; 0% in [15]; 0% in [16]; 0% in assay [17]; 4% in assay [18]. Besides, the entries for the “%Inh” value in [19] and in assay [20] were 26% and 0%, respectively.
Turning to `CCC(=O)c1c(-c2ccccc2)c2cc(Cl)ccc2c(=O)n1Cc1cc(S(C)(=O)=O)n(CCC(C)(C)O)n1`, the “%Inh” value in assay [1] is reported as 4%; in assay [2], 0%; in assay [3], 4%; in assay [4], 7%; in assay [5], 11%; in assay [6], 21%. For the same compound, the “%Inh” value in assay [7] stood at 1%; in [8], 27%; in [9] it was 0%; in assay [10], 0%; in [11], 3%; in assay [12] it was 53%. Besides, the “%Inh” value in [13] came out at 11%; in assay [14], 1%; in [15], 8%; in [16], 15%; in assay [17], 11%; in assay [18], 0%. Besides, the “%Inh” value in assay [19] stood at 25%; in assay [20], 9%.
Turning to `CCc1nc(-c2cccc(C)c2)c(-c2ccncc2)s1`, the “%Inh” value was found to be 0% in [1]; 0% in assay [2]; 0% in [3]; 4% in assay [4]; 2% in assay [5]; 26% in assay [6]. Moreover, the “%Inh” value came out at 0% in [7]; 9% in [8]; 0% in [9]; 0% in assay [10]; 0% in [11]; 0% in [12]. Besides, the “%Inh” value in [13] came out at 15%; in assay [14], 23%; in assay [15], 0%; in assay [16], 0%; in assay [17], 15%; in assay [18], 0%. In addition, the “%Inh” value turned out to be 23% in assay [19] and 0% in assay [20].
For `COc1cc2ncn(-c3cc(OCc4ccc(S(C)(=O)=O)cc4)c(C(N)=O)s3)c2cc1OC` [GW869979], the “%Inh” value in assay [1] is given as 24%; in [2] it was 5%; in [3], 40%; in assay [4] it was 0%; in assay [5], 0%; in [6] it was 29%. Further, the “%Inh” value in assay [7] came to 15%; in [8], 2%; in assay [9], 11%; in assay [10], 14%; in assay [11], 25%; in [12], 0%. The “%Inh” value in [13] is 13%; in [14] it was 2%; in assay [15] it was 27%; in assay [16], 0%; in assay [17] it was 0%; in assay [18] it was 0%. For the same compound, the “%Inh” value in assay [19] and in [20] was 0% throughout.
`CCn1c(-c2nonc2N)nc2ccccc21` [SB-693162/GW549034]: the “%Inh” value in [1] turned out to be 12%; in assay [2] it was 62%; in [3] it was 12%; in assay [4], 0%; in [5], 10%; in [6], 20%. Further, the “%Inh” value in assay [7] is 51%; in assay [8], 40%; in [9] it was 0%; in assay [10], 0%; in [11], 0%; in [12], 0%. Also, the “%Inh” value in [13] stood at 24%; in assay [14], 23%; in assay [15] it was 15%; in [16], 0%; in assay [17], 0%; in [18] it was 37%. In addition, the “%Inh” value in assay [19] and in assay [20] was 0% in each case.
With `CN1C(=O)C(Nc2ccccc2)=C(c2ccccc2)C1=O` [SB-300079], the “%Inh” value is 0% in assay [1]; 11% in assay [2]; 7% in assay [3]; 7% in assay [4]; 3% in [5]; 0% in assay [6]. In addition, the “%Inh” value in assay [7] is reported as 12%; in assay [8] it was 0%; in assay [9], 0%; in assay [10], 21%; in assay [11] it was 0%; in assay [12], 0%. Moreover, the “%Inh” value in assay [13] was determined as 0%; in [14], 0%; in assay [15], 9%; in [16], 0%; in assay [17] it was 0%; in [18], 0%. In addition, the “%Inh” value is 3% in assay [19] and 0% in [20].
